Here are results for 40 sequences from the OligoGym collection.
Further: reference of the scale not given here.

For one experiment, the target named is FEZ1. Kind of experiment: pooled miR-30 sensor sort-seq; sequence = guide strand. Conditions: shRNA.
For ATGAACCATAGAAACACTGGGG, the sensor-assay potency score (higher = more potent) was -0.474.

TGAACCATAGAAACACTGGGGC returned a sensor-assay potency score (higher = more potent) of 0.345.

Sequence ATTACTAGCACTAGAAGCCAAC yielded a sensor-assay potency score (higher = more potent) of -1.45.

In turn, TCAAACTCCAGCTCGTCCCGGC came in with a sensor-assay potency score (higher = more potent) of 0.386.

The sequence TAGTCTTAAGAGTATAAGCTGT yielded a sensor-assay potency score (higher = more potent) of -0.799.

On to TTTATTTCAAAATTAGTCTTAA, for which the sensor-assay potency score (higher = more potent) is -0.684.

With TTCTCGTAAGGAATGACTGTGT, the sensor-assay potency score (higher = more potent) was -0.149.

With TTTAAATACATGTCGGAGGTTA, the sensor-assay potency score (higher = more potent) amounted to 0.312.

TTGAAGCTGATTATTTCGGAAG: the sensor-assay potency score (higher = more potent) is -0.859.

In a further experiment the target is FFAR2. The experiment is described as above. The settings on record: shRNA.
Take TCGTGTTCAAGTATTGAACGAT: the sensor-assay potency score (higher = more potent) was -0.455.

The sequence TCGGTGAAGTTCTCGTAGCAGG displayed a sensor-assay potency score (higher = more potent) of -0.822.

Consider TTATCGGTGAAGTTCTCGTAGC, for which the sensor-assay potency score (higher = more potent) is -0.593.

For the sequence TTTTTCTCTGGTGATACCCCAC, the sensor-assay potency score (higher = more potent) was -0.286.

As for TCTCGTAGCAGGTAATTTCATT, the sensor-assay potency score (higher = more potent) was -0.802.

TTCTCCTTGACCCACACCCCTG: the sensor-assay potency score (higher = more potent) was -1.59.

Take TGAGTGAACTGAACACCACGGC: the sensor-assay potency score (higher = more potent) is 0.269.

Consider TAGCAGGTAATTTCATTGCCAC, for which the sensor-assay potency score (higher = more potent) is -0.783.

TAGATGCTGCTGTAGAAGCCAA gave a sensor-assay potency score (higher = more potent) of -0.865.

In turn, TAAGCCATGAGGATCAAGGAGC gave a sensor-assay potency score (higher = more potent) of -1.02.

For the sequence TTGAGTGAACTGAACACCACGG, the sensor-assay potency score (higher = more potent) stood at 0.516.

Consider TTCATTGCCACTTCTGACCTGC, for which the sensor-assay potency score (higher = more potent) came out at 0.752.

The next experiment has as its target FGA. Described as above. Conditions: shRNA.
Regarding TGTCTTTCCACAACCCTTGGGC, the sensor-assay potency score (higher = more potent) came out at 0.289.

As for TCAATCAACCCTTTCATCCTGC, the sensor-assay potency score (higher = more potent) came to 0.452.

The sequence TTCAGTGATCCATCCATTCTTT displayed a sensor-assay potency score (higher = more potent) of -0.0325.

TATTCTGTTTGTAAAATCTTGA displayed a sensor-assay potency score (higher = more potent) of -0.477.

As to TAACTCCATTCTCATCTGCGGC, the sensor-assay potency score (higher = more potent) is -1.53.

The sequence TTCTGCACAGTTCTCTTCCCAC registered a sensor-assay potency score (higher = more potent) of -0.744.

Turning to TATTGTTCTTCTGATATTCAAA, the sensor-assay potency score (higher = more potent) was -1.2.

On to AACATTTTTCTGCAGAAGCTGG, for which the sensor-assay potency score (higher = more potent) was -0.95.

TTGTAGTCTTGCCAGGTCCGGT gave a sensor-assay potency score (higher = more potent) of -0.917.

For the sequence TCAAAGACTAATATGTCTCAGG, the sensor-assay potency score (higher = more potent) was -0.257.

In turn, TTCTATGACTTTGCGCTTCAGG returned a sensor-assay potency score (higher = more potent) of -0.597.

With TTTTTCTATGACTTTGCGCTTC, the sensor-assay potency score (higher = more potent) is -0.192.

The sequence TTTCTCTCCACTTCTCTAGCAA gave a sensor-assay potency score (higher = more potent) of 0.384.

With TAAAATTCAGTGATCCATCCAT, the sensor-assay potency score (higher = more potent) is 0.455.

Take TTTAGCTACAGTACAAAGGATA: the sensor-assay potency score (higher = more potent) was -0.909.

Turning to TTAGGTTGTAGAGAATCTCAAC, the sensor-assay potency score (higher = more potent) is -0.726.

As to TAAATTGTTTGCTGTAACTTGA, the sensor-assay potency score (higher = more potent) is -0.0308.

TAAGTCTTTGGCAATGACCTGT displayed a sensor-assay potency score (higher = more potent) of 0.441.

TGTAGTTCCAGTCTTCATCAGA displayed a sensor-assay potency score (higher = more potent) of -0.66.
